Compound activity deposited in PubChem BioAssay by Broad Institute.
Only some compounds are listed: those with a hit (about 1.2% of all), similar ones and a draw of the others.
NSD2 inh: NSD2 histone methyltransferase inhibitors, primary screen, biochemical, AlphaScreen, single concentration, set 2; NSD2 peptide methylation, 120 min; hit rate 0.54% among 310,000; Histone-lysine N-methyltransferase NSD2 (Homo sapiens), O96028; inhibition, % at 12.5 µM; AID 743445, 2014; in the data active = inhibition above about 50%
Casp6 inh: human caspase-6 inhibitors, primary screen, biochemical, VEID-R110 fluorescence, single point, set 2 | hit rate 0.53% among 350,000 | purified caspase-6, Z-VEID-R110 cleavage fluorescence | inhibition, % at 12.5 µM | AID 686996, 2013;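 active = mean inhibition across replicates at least about 35%, with every replicate also reaching that limit, limit read from the data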
Target sequence (P55212 24-179 limits assumed): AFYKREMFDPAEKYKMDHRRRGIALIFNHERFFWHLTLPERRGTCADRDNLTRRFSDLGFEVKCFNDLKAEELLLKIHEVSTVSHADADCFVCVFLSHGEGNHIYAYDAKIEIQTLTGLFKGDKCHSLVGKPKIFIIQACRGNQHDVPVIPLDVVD
Target sequence (P55212 194-293 limits assumed): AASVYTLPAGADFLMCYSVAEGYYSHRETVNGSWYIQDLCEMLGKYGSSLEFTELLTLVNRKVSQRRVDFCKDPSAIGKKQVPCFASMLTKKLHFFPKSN
RAD52 anneal inh: RAD52 DNA annealing inhibitors, primary screen, biochemical, FRET, single point, set 2; recombinant RAD52 DNA annealing, FRET fluorescence; inhibition, % at 18.7 µM; hit rate 0.46% among 360,000; AID 651710, 2012;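 active = every replicate showing at least 50% inhibition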
Target sequence (P43351 whole entry, looked up): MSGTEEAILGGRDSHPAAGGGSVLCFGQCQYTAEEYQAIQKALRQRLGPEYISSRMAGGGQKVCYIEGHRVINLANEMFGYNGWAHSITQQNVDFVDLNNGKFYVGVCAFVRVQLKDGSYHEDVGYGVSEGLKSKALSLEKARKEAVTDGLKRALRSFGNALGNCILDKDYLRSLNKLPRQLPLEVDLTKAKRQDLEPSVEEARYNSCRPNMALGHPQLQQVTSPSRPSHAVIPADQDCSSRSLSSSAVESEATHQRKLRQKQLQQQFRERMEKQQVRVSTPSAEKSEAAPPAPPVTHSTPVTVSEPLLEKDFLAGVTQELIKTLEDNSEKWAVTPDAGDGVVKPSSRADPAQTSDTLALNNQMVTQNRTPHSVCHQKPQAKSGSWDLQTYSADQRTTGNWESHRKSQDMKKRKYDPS
N-glyco inh: increase of ERlucT glycosylation luciferase signal, primary screen, N-linked glycosylation inhibitor project, D54 ERlucT cells, luminescence, set 2. D54 ERlucT glycosylation luciferase reporter, 24 h; percent of 100 nM tunicamycin response. reporter increase, % at 12.5 µM. hit rate 0.23% among 360,000. AID 588692, 2011;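 active = mean luciferase reporter signal, scaled so untreated is 0 and the glycosylation-blocking control 100, at or above a set limit in every replicate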;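 note: luciferase carries N-glycosylation sites so blocking glycosylation raises the light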
RAD54 branch: inhibitors of human RAD54 branch migration, primary screen, biochemical, fluorescence, single point. inhibition, % at 10.4 µM. RAD54 Holliday junction branch migration, FAM/BHQ fluorescence. DNA repair and recombination protein RAD54-like (Homo sapiens), Q92698. hit rate 0.14% among 360,000;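 active = mean normalized replicate activity at least 40 and at least half of replicates scoring 40 or more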;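 note: inhibitors cause a drop in the FAM fluorescence signal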
RAD52 DNA ctr: DNA-binding compounds via dye displacement, dose response, artefact control for RAD52 inhibitor project, biochemical, fluorescence polarization, cherry-pick; shares compounds with RAD52 anneal inh; Salmon sperm DNA/acridine orange FP displacement; AC50, µM; hit rate 8% among 1,000;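 active = fitted half-maximal concentration for signal loss at or below twice the highest dose tested, in every separate run, actives reach about 64 µM in these data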
CASP1 counter: human caspase-1 inhibitors, dose response, selectivity assay for caspase-6 inhibitor project, biochemical, Z-YVAD-R110 fluorescence, cherry-pick, set 2 | shares compounds with Casp6 inh | purified caspase-1, Z-YVAD-R110 cleavage fluorescence | activity change, negative = inhibition, % at 35 µM | 100 tested, under 10 active | AID 743289, 2014;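 active = compounds lowering fluorescence whose fitted half-maximal concentration is no more than twice their top tested dose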
Alpha artifact: AlphaScreen signal interference with preloaded methylated product, dose response, artefact control for NSD2 inhibitor project, biochemical, cherry-picked samples. shares compounds with NSD2 inh. AlphaScreen artifact counterscreen, preloaded methylated H4 peptide. AC35, µM (doses to about 10 µM). hit rate 9.4% among 1,500; call rule not given here
Of the large screens only hits and unclear results are named; the others gave an inactive call (follow-up assays come after a bar, where shown).

CC[C@H]1C=C(C(=O)N[C@@]2(C(=O)O)C[C@H]2CC)[C@H]2CCC(=O)[C@H]2C1	none (no result: NSD2 inh, N-glyco inh, RAD54 branch)
O=C(Cc1cccnc1)N1CCCCN2[C@H](C1)[C@H](c1ccc(C#CC3(O)CCCC3)cc1)[C@@H]2CO	none (no result: NSD2 inh, N-glyco inh)
Cc1ccc(N2C(=O)NC(=O)/C(=C/c3ccoc3)C2=O)cc1	NSD2 inh 90, Casp6 inh 85 (no result: RAD54 branch) | Alpha artifact inactive
O=C(Cc1ccncc1)N1CCCCN2[C@H](CO)[C@@H](c3ccc(C#Cc4ccccc4F)cc3)[C@@H]2C1	none (no result: NSD2 inh, N-glyco inh)
O=c1[nH]c(=S)[nH]c(O)c1N=Nc1cc(S(=O)(=O)Nc2ccc(Cl)cc2)ccc1Cl	NSD2 inh 66 | Alpha artifact inactive
BrCCc1ccccc1	none (no result: NSD2 inh)
Cc1ccc(N2C(=O)NC(=O)/C(=C/c3cnn(-c4ccc(C)cc4)c3)C2=O)cc1	NSD2 inh 51 (no result: Casp6 inh, RAD52 anneal inh) | Alpha artifact inactive
CCN1CCN(c2ccc(N)cc2C)CC1	NSD2 inh 60, RAD52 anneal inh 100 (no result: RAD54 branch) | RAD52 DNA ctr 47µM | Alpha artifact inactive
COC(=O)[C@H]1[C@H](CO)[C@H]2Cn3c(ccc(-c4ccccc4F)c3=O)[C@@H]1N2Cc1cccnc1	none (no result: NSD2 inh, N-glyco inh)
O=C(Cc1ccccc1)N1CCCCN2[C@@H](CO)[C@H](c3ccc(C#Cc4ccccc4)cc3)[C@@H]2C1	none (no result: NSD2 inh, N-glyco inh)
O=C(NC[C@H]1CC[C@@H]2NC[C@@H]2O1)C1CCCC1	none (no result: NSD2 inh, N-glyco inh, RAD54 branch)
Cc1cc(/C=C2\C(=O)NC(=O)N(c3ccccc3F)C2=O)c(C)n1-c1cc(C(=O)O)cc(C(=O)O)c1	NSD2 inh 62 | Alpha artifact inactive
COCCNC(=O)c1c(NC(=O)c2ccco2)n(Cc2ccccc2)c2nc3ccccc3nc12	NSD2 inh 113 (no result: Casp6 inh, RAD52 anneal inh) | Alpha artifact inactive
CCC(C)NC(=O)c1c(N)n(CCCOC)c2nc3ccccc3nc12 (configuration not stated)	NSD2 inh 106 (no result: Casp6 inh, RAD52 anneal inh) | Alpha artifact inactive
CCNC(=S)NCCC1=c2ccccc2=N/C1=C\c1c(O)n(C)c(=O)n(C)c1=O	NSD2 inh 55 | Alpha artifact inactive
NS(=O)(=O)c1ccc(N=Nc2c(O)[nH]c(=S)[nH]c2=O)cc1	none
COC(=O)[C@H]1[C@H](CO)[C@H]2Cn3c(ccc(C4=CCCCC4)c3=O)[C@@H]1N2C(=O)NC(C)C	none (no result: NSD2 inh, N-glyco inh)
COC(=O)[C@@H]1[C@@H](CO)[C@@H]2Cn3c(ccc(-c4cccc(C(=O)N(C)C)c4)c3=O)[C@H]1N2CC1CC1	none (no result: NSD2 inh, N-glyco inh, RAD54 branch)
CC[N+](C)(CC)CCCCOc1ccc2c(c1)C(=O)c1cc(OCCCC[N+](C)(CC)CC)ccc1-2	RAD52 anneal inh 105, RAD54 branch 99 | RAD52 DNA ctr 19µM
Cc1cc(C)cc(N2C(=O)NC(=O)/C(=C\C=C\c3ccco3)C2=O)c1	NSD2 inh 72, N-glyco inh 56 (no result: RAD54 branch) | Alpha artifact inactive
CCCNC(=O)N1[C@@H]2Cn3c(ccc(-c4cccc(C(=O)N(C)C)c4)c3=O)[C@H]1[C@@H](C(=O)O)[C@@H]2CO	none (no result: NSD2 inh, N-glyco inh, RAD54 branch)
Cn1c(O)c(/C=C2\C=Nc3ccc(Br)cc32)c(=O)n(C)c1=O	none
Fc1ccccc1CNC1CN2CCC1CC2 (configuration not stated)	none (no result: RAD54 branch)
CCN1CCN(c2ccc(NC(C)=O)cc2Cl)CC1	none (no result: RAD54 branch)
NCC(O)c1cc(O)c(O)cc1F (configuration not stated)	RAD52 anneal inh 92 (no result: NSD2 inh, Casp6 inh) | RAD52 DNA ctr inactive
Cc1ccc(/C=C2/C(=O)NC(=O)N(C)C2=O)cc1	none
ClCCN1CCN(c2ccnc3cc(Cl)ccc23)CC1	RAD52 anneal inh 68 | RAD52 DNA ctr inactive
COCCCNC(=O)c1c(NC(=O)c2ccccc2Cl)n(Cc2ccccc2)c2nc3ccccc3nc12	none (no result: Casp6 inh, RAD52 anneal inh)
N#Cc1ccc(-c2ccc([C@H]3[C@@H](CO)N4CCCCN(C(=O)Cc5ccccc5)C[C@H]34)cc2)cc1	none (no result: NSD2 inh, N-glyco inh)
CCN1CCN(c2ccc(N)cc2)CC1	NSD2 inh 57, RAD52 anneal inh 90 (no result: RAD54 branch) | RAD52 DNA ctr 53µM | Alpha artifact inactive
CCCNC(=O)[C@H]1[C@H](CO)[C@H]2Cn3c(cccc3=O)[C@H]2N1CC	none (no result: NSD2 inh, N-glyco inh, RAD54 branch)
Oc1ccc2c3c1OC1c4[nH]c5ccccc5c4C[C@@]4(O)C(C2)N(CC2CC2)CC[C@]314 (some centres not stated)	none (no result: NSD2 inh)
CCCCn1c(NS(=O)(=O)c2ccccc2)c(C(=O)OCC)c2nc3ccccc3nc21	NSD2 inh 99 (no result: Casp6 inh, RAD52 anneal inh, RAD54 branch) | Alpha artifact inactive
CN1CCc2cc3c(c4c2C1Cc1ccccc1-4)OCO3 (configuration not stated)	Casp6 inh 84 | CASP1 counter inactive
CCCCn1c(NC(=O)c2ccc(Br)o2)c(C(=O)OCC)c2nc3ccccc3nc21	none (no result: NSD2 inh, RAD54 branch)
CSc1ncc(/C=C2/C(=O)NC(=O)N(c3ccc(C)cc3)C2=O)cn1	none (no result: RAD54 branch)
O=C(Cc1cccnc1)N1CCCCN2[C@@H](CO)[C@H](c3ccc(/C=C/c4ccccc4)cc3)[C@@H]2C1	none (no result: NSD2 inh, N-glyco inh)
CC(Cc1ccc(O)cc1)NCC(O)c1ccc(O)c(O)c1 (configuration not stated)	NSD2 inh 126, Casp6 inh 73 | CASP1 counter inactive
Ic1ccccc1CN[C@@H]1C2CCN(CC2)[C@@H]1C(c1ccccc1)c1ccccc1	RAD52 anneal inh 62 (no result: NSD2 inh, Casp6 inh) | RAD52 DNA ctr inactive
COc1cc2c3c(c1OC)Oc1ccc(cc1)C[C@H]1c4c(cc(OC)c(OC)c4Oc4ccc(cc4)C[C@@H]3N(C)CC2)CCN1C	none (no result: NSD2 inh)
O=C(Cc1ccccn1)N1CCCCN2[C@H](CO)[C@H](c3ccc(-c4ccc(F)cc4)cc3)[C@H]2C1	none (no result: NSD2 inh, N-glyco inh)
CCc1ccc(N2C(=O)NC(=O)/C(=C\C=C\c3ccco3)C2=O)cc1	NSD2 inh 54, Casp6 inh 54, N-glyco inh 46 | Alpha artifact inactive
CNCCCc1ccccc1	NSD2 inh 103 (no result: Casp6 inh, RAD52 anneal inh) | Alpha artifact inactive
CCCN1[C@@H]2c3ccc(-c4cccc(C(=O)N(C)C)c4)c(=O)n3C[C@H]1[C@H](CO)[C@H]2C(=O)OC	none (no result: NSD2 inh, N-glyco inh)
